Only some compounds are listed: those with a hit (about 3.2% of all), similar ones and a draw of the others.
FMDV inh – High Throughput Screening for Foot and Mouth Disease Virus Antivirals. Potency, µM (doses to about 57.9 µM), for the others: at the highest dose activity change, negative = inhibition, most hits filed as inhibitors. 410,000 compounds, 1.2% hits. FMDV antiviral cell-based qHTS; calls by dose curve; tested in HEK293T cells; further: read-out not given here; nearly all actives have a fitted effect of over 45% in size
Vaccinia mCherry – qHTS for Stage-Specific Inhibitors of Vaccinia Orthopoxvirus: mCherry Reporter Primary qHTS; Vaccinia virus mCherry reporter infection, fluorescence; Potency, µM (top dose mostly 36.5 µM), inactives show at the highest dose activity change, negative = inhibition, usual class: inhibitors; 310,000 compounds, 0.63% hits; AID 720579, 2013; calls by dose curve; tested in A549 cells; further: nearly all actives have a fitted effect of over 35% in size
MARV entry inh – qHTS for inhibitors of binding or entry into cells for Marburg Virus; Marburg virus pseudotyped entry inhibition, cell reporter; 300,000 compounds, 1.8% hits; Potency, µM (doses to about 37.8 µM), for the others: top-dose activity change, negative = inhibition, usual class: inhibitors; calls by dose curve; tested in HEK293 cells
Vaccinia Venus – qHTS for Stage-Specific Inhibitors of Vaccinia Orthopoxvirus: Venus Reporter Primary qHTS; Vaccinia virus Venus reporter expression, fluorescence; Potency, µM (doses to about 36.5 µM), for inactives: at the top dose activity change, negative = inhibition, most hits filed as inhibitors; 330,000 compounds, 0.46% hits; calls by dose curve; tested in A549 cells; further: nearly all actives have a fitted effect of over 30% in size
LASV entry inh – qHTS for Inhibitors of binding or entry into cells for Lassa Virus; Lassa virus pseudotype entry inhibition, cell reporter; Potency, µM (highest dose often 37.9 µM), inactives show at the highest dose activity change, negative = inhibition, usual class: inhibitors; 300,000 compounds, 1.2% hits; calls by dose curve; tested in HEK293 cells; further: nearly all actives have a fitted effect of over 50% in size
Starred values were filed as active, the others as inactive; i = inactive; ? = inconclusive; / = no result given; [ ] = another dose, or the depositor's remark. On the % scale 0 is the no-effect control and ±100 the full control effect; potency means the concentration at half of the fitted maximal effect.

SMILES | FMDV inh | Vaccinia mCherry | MARV entry inh | Vaccinia Venus | LASV entry inh
Cc1cc2oc(=O)c(CC(=O)NCCCN(C)C)c(C)c2c2occ(C(C)(C)C)c12 | -10% | 13µM* | ? | ? | ?
O=C(CCC1CCCN(C2C3CC4CC(C3)CC2C4)C1)NCc1ccc(F)c(F)c1 (stereo not given) | -17% | -22% | ? | -10% | -7%[46.1 µM]
COc1ccccc1OCC(=O)/C=C1/N(C)c2ccccc2C1(C)C | ? | -16% | 19%[46.1 µM] | -14% | -24%
N#Cc1ccc(CN2CCCC3(CCN(C(=O)c4cnccn4)CC3)C2)cc1 | -16% | / | / | / | /
COc1cc(=O)n2c(c1C(=O)NC(C)c1ccco1)CCN(Cc1cc(C)ccc1C)CC2 (stereo not given) | -15% | -8% | / | 8% | /
N#Cc1cccc(NC(=O)C2CCN(c3ncccn3)CC2)c1 | -15% | -1% | -2%[46.1 µM] | -5% | 17%[46.1 µM]
O=C(COc1ccc2ccc(=O)oc2c1)Nc1cccc(S(=O)(=O)N2CCCCC2)c1 | 14µM* | -24% | -7% | -7% | 6%
Cc1ccc(N(CC(=O)NCc2ccc(F)cc2)C(=O)CCC(=O)Nc2ccccn2)cc1C | -17% | -26% | ? | -21% | 1.4µM*
CC1CCC/C=C/C2CC(O)CC2C(O)/C=C/C(=O)O1 (stereo not given) | -24% | ? | 0.4µM* | ? | ?
[O-][n+]1onc2c1CCc1c-2nn(-c2ccccc2Cl)[n+]1[O-] | / | 1µM* | ? | 1.3µM* | ?
O=C(Nc1cccc(Cl)c1)c1ccc(NCCCN2CCOCC2)c([N+](=O)[O-])c1 | ? | -15%[1.46 µM] | 10µM* | ? | ?
Cc1ccccc1Oc1nc2ccccn2c(=O)c1/C=C(\C#N)C(=O)Nc1c(C)n(C)n(-c2ccccc2)c1=O | 22µM* | i | 4% | -13% | -14%
CC(=O)c1ccc(N2CCN(c3ncnc4c3nc3n4CCCC3)CC2)cc1 | 18µM* | -27% | / | ? | -14%[46.1 µM]
O=S(=O)(c1cccc(Cl)c1)N1CCN(c2nc(-c3cccs3)nc3ccccc23)CC1 | / | -15% | / | -9% | /
Cc1ccc2cc(C=C(C#N)C#N)c(Cl)nc2c1 | 32µM* | -19% | -1% | 24% | 1%
CC(C)=CCc1c2c(c(O)c3c(=O)c4c(oc13)-c1cc(O)c(O)cc1OC4C=C(C)C)C=CC(C)(C)O2 (stereo not given) | ? | 11µM* | / | ? | /
O=C(CN1CCN(c2ccccc2)CC1)N1N=CCC1c1ccccc1 (stereo not given) | -4% | / | -2% | -11% | 5%
CC(C)C(c1nnnn1Cc1ccc(F)cc1)N1CCN(Cc2ccc3c(c2)OCO3)CC1 (stereo not given) | ? | / | 13µM* | ? | ?
Cc1ccc(C)c(S(=O)(=O)N2CCC(c3nc4c(nnn4Cc4ccc(F)cc4)c(=O)[nH]3)CC2)c1 | -23% | / | -25% | -22% | ?
CCn1c(=O)c(C(=O)CN(C)Cc2ccc(F)cc2)c(N)n(Cc2ccccc2)c1=O | -28% | -3% | 10µM* | -10% | -34%
C/C(Cn1nnc([N+](=O)[O-])n1)=N\NC(=O)c1ccccc1 | / | ? | ? | 13µM* | -26%
CCS(=O)(=O)c1ncc(Cl)c(C(=O)N(Cc2ccccc2)Cc2ccco2)n1 | 14µM* | -14%[7.34 µM] | ? | -10%[7.34 µM] | ?
CN(C)CCNc1ncnc2c1sc1nc(N3CCOCC3)c3c(c12)CC(C)(C)SC3 | ? | / | 15µM* | / | ?
O=C(CSc1nc2scc(-c3ccco3)c2c(=O)n1-c1ccccc1)N1CCOCC1 | -21% | / | ? | / | 4.1µM*
CC(=O)c1c(C)[nH]c(C(=O)OCC(=O)Nc2cccc(S(=O)(=O)N(C)C)c2)c1C | -14% | i | 0%[46.1 µM] | -12% | -6%[46.1 µM]
Cc1cc(Cl)ccc1OCC(=O)Nc1ccccc1N1CCOCC1 | 28µM* | -24% | ? | -27% | 8.9µM*
COc1cc(OC)cc(-c2cc3nc(C)c(CCC(=O)NCCc4cccc(C)c4)c(C)n3n2)c1 | -27% | -16% | -7%[46.1 µM] | -8% | 7%[46.1 µM]
CC1Sc2ccc(S(=O)(=O)N3CCC(C(=O)NCCc4ccccc4)CC3)cc2NC1=O (stereo not given) | -22% | -13% | ? | -15% | ?

Screening results: PubChem BioAssay, National Center for Advancing Translational Sciences (NCATS)
